Hits are enriched below; roughly 5.7% of the tested compounds scored in any of these assays.
MPTP inh = permeability transition pore inhibition. isolated mouse mitochondria, Ca2+ swelling absorbance, 30 min. inhibition, % at 10 µM. 360,000 compounds, 1.4% hits;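 active = inhibition of 50% or more, scaled per plate between neutral and stimulator controls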
rCAG RNA binder = molecules binding r(CAG) RNA repeats. r(CAG) RNA repeat, TO-PRO-1 dye displacement fluorescence. inhibition, % at 3 µM. 370,000 compounds, 1.3% hits. AID 651821;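 active = inhibition above the plate cutoff, the mean of all test compounds on that plate plus 3 SD, cut at about 35% in these data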;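 note: higher means more dye released from RNA so lower well fluorescence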
Myeloid diff 2 = compounds promoting myeloid differentiation; 360,000 compounds, 1% hits; calls only at 10 µM; ER-HoxA9 myeloid progenitors, lysozyme-GFP differentiation, flow cytometry;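 active = normalized GFP-positive differentiation at or above the plate's own cutoff, the solvent-only control mean plus 3 SD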;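 note: cells exposed to compound for four days before flow analysis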
NR3A LBD binder = modulators (binders) of human NR3A ligand-binding domain; NR3A LBD differential scanning fluorimetry, Tm shift; 0% = protein alone, 100% = glycine-bound protein; Tm shift relative to glycine control, % at 25 µM; 340,000 compounds, 2.5% hits;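 active = melting temperature shift of at least 10% of the positive control shift, at one fixed dose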
FAS TE block = inhibitors of human fatty acid synthase thioesterase domain | recombinant FAS-TE, OMFH fluorogenic substrate, fluorescence endpoint | inhibition, % at 15 µM | 360,000 compounds, 0.67% hits | AID 602261;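 active = compounds whose normalised, plate-corrected inhibition of enzyme fluorescence in the single-dose primary screen is 50% or more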
Target sequence (P49327 whole entry, looked up, the tested form may be a part): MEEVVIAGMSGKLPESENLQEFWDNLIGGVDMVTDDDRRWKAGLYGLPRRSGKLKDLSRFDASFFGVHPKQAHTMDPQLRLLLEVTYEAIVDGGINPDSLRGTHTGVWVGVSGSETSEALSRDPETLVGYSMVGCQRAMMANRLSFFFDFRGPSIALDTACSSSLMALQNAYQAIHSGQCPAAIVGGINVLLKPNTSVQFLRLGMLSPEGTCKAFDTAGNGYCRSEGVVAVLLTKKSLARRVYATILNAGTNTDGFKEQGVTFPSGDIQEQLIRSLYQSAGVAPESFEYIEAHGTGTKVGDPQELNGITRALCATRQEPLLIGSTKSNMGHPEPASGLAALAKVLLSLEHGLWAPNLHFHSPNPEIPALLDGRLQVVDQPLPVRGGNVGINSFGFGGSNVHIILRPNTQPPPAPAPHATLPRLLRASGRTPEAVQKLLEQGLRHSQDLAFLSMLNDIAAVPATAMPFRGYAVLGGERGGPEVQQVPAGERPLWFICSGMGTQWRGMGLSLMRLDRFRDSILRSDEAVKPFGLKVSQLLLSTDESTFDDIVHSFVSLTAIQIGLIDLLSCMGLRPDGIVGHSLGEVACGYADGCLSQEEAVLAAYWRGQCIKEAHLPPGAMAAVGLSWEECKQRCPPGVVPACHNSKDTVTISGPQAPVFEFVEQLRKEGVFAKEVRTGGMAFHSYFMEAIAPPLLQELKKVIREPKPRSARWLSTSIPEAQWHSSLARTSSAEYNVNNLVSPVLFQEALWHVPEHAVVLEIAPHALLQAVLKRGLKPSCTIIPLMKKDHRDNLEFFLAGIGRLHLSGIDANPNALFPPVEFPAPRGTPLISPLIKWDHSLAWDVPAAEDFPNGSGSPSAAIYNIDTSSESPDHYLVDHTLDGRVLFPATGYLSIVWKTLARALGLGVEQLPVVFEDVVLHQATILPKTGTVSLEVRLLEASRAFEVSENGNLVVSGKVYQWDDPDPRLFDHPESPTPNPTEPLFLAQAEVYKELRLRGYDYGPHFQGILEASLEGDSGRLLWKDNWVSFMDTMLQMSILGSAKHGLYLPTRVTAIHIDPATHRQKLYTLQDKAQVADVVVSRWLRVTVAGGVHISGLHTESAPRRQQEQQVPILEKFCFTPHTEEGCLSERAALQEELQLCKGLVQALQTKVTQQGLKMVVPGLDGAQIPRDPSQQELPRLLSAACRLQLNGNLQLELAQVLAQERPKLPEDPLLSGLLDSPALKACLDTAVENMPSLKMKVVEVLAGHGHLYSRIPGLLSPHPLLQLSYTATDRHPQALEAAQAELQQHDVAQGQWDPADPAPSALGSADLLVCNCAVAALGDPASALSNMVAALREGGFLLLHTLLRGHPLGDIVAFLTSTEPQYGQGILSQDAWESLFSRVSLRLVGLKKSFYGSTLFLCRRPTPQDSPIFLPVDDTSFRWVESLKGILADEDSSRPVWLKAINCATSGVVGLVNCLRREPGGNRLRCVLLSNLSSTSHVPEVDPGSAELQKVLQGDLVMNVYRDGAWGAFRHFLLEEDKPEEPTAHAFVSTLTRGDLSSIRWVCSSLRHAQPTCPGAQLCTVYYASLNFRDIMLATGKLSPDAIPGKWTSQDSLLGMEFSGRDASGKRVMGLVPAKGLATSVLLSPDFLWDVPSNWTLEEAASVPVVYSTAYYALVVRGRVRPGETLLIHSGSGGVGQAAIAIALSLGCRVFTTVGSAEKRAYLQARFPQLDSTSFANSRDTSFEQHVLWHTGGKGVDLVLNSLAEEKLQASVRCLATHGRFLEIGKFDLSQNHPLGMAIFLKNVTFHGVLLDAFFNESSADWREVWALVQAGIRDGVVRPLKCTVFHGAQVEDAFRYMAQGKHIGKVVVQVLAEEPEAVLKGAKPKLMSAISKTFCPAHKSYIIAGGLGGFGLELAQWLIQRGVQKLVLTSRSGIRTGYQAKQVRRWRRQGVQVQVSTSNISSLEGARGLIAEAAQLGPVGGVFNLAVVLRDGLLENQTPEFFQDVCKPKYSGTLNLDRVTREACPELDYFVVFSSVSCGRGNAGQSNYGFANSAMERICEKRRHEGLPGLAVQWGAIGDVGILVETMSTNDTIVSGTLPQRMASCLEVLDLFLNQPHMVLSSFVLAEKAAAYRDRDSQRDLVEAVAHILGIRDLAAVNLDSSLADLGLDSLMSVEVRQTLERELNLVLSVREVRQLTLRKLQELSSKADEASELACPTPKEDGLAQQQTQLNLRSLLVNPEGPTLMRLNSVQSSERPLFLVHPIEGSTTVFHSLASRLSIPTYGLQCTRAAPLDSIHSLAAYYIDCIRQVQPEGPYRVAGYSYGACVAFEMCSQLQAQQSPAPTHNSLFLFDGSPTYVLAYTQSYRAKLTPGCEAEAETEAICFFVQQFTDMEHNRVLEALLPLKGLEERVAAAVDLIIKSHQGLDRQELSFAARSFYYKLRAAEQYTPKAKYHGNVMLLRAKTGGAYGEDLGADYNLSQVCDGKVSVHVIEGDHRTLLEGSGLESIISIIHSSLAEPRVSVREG
rCAG binder conf = r(CAG) RNA repeat binding, confirmation. 4,300 compounds, 70% hits. TO-PRO-1 dye displacement fluorescence. shares compounds with rCAG RNA binder. inhibition, % at 3 µM. AID 652065;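 active = inhibition above a per-plate cutoff, the mean inhibition of sample wells plus 3 SD, cut at about 35% in these data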;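 note: loss of TO-PRO-1 fluorescence as compound displaces dye from 1x1 AA loop RNA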
DNA CAG counter = disrupts DNA CAG TO-PRO-1 complex, flagging rCAG hits. shares compounds with rCAG RNA binder. d(CAG) DNA oligo TO-PRO-1 dye displacement, fluorescence. inhibition, % at 3 µM. 4,300 compounds, 94% hits. AID 652068;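 active = inhibition above its plate's cutoff, the mean test-well inhibition plus 3 SD, cut at about 4.8% in these data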;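 note: hits displace the dye from DNA and so lower well fluorescence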
DNA CAG DR = DNA CAG dye complex inhibition, dose response counter-screen; shares compounds with rCAG RNA binder; DNA CAG/GTC duplex TO-PRO-1 dye displacement fluorescence; IC50, µM; 250 compounds, 20% hits; in the data active = IC50 below about 10 µM
Large screens that a line does not name were inactive (follow-up assays come after a bar, where shown).

COc1ccc(-c2ccc3c(c2)O[C@H](CN(C)C(=O)Nc2ccccc2F)[C@@H](C)CN([C@H](C)CO)S3(=O)=O)cc1	none (no result: NR3A LBD binder)
COC(=O)[C@]12C[C@H](CC(=O)N3CCSCC3)C(=O)N(CCC3=CCCCC3)C1=C[C@H](C(C)(C)C)O[C@@H]2C	none (no result: MPTP inh, Myeloid diff 2, NR3A LBD binder, FAS TE block)
COc1ccc(CCNC(=O)CSc2nc3cc(Cl)ccc3o2)cc1OC	none
CCCC(=O)Nc1nc2ccc(C(=O)OCC)cc2s1	none
CCOC(=O)c1c(NC(=O)C2CCCO2)sc(C)c1C (configuration not stated)	none
CCOc1ccc(/C=N/NC(=O)c2cc(-c3ccco3)nc3ccccc23)cc1	none
O=C(CSc1nnc(SCc2cccc3ccccc23)s1)Nc1ccc(C(=O)O)cc1	rCAG RNA binder 67.0 | rCAG binder conf 68.2 | DNA CAG counter 30.2
O=c1cc(-c2ccccc2)oc2ccc(Br)cc12	none
CCOC(=O)c1sc(NNC(=O)c2ccc(C)cc2)nc1C	none
C[C@H](CO)N1C[C@H](C)[C@@H](CN(C)S(C)(=O)=O)Oc2ccc(NC(=O)Nc3ccc(C(F)(F)F)cc3)cc2C1=O	none
CCC(C)(C)C1CCc2c(sc(NC(=O)c3ccccc3C(=O)O)c2C#N)C1 (configuration not stated)	rCAG RNA binder 91.0 | rCAG binder conf 83.7 | DNA CAG counter 56.4
CCCC(=O)Oc1c(S(=O)(=O)c2ccc(C)cc2)c(C)nn1C(C)(C)C	none
COc1cc(/C=C2/SC(=S)N(Cc3ccccc3)C2=O)ccc1O	rCAG RNA binder 55.4, Myeloid diff 2 active, NR3A LBD binder 20.3 | rCAG binder conf 35.1 | DNA CAG counter 17.8
C/C(=N\NC(=O)c1cc(O)ccc1O)c1cccc(NC(=O)c2ccc(Cl)cc2)c1	rCAG RNA binder 37 | rCAG binder conf inactive | DNA CAG counter 8.3
O=C(NC1CCCCN(Cc2cccc(Cl)c2)C1=O)c1cccc([N+](=O)[O-])c1 (configuration not stated)	none (no result: MPTP inh, Myeloid diff 2, NR3A LBD binder, FAS TE block)
CCn1c(SCC(=O)NC2CCCCC2)nnc1-c1ccccc1F	none
O=C(O)C/C(=C\c1cc2c(cc1Br)OCO2)c1nc2ccccc2s1	rCAG RNA binder 35.1 | rCAG binder conf 36.0 | DNA CAG counter 9.5
O=C(O)c1cc2c(s1)-c1ccccc1CC2	none
COc1ccc(NC(=O)c2[nH]c(C)c(C(C)=O)c2C)cc1S(=O)(=O)N1CCOCC1	none
Cc1ccc(CNc2ncnc3ccc(-c4ccc(CO)o4)cc23)o1	none (no result: NR3A LBD binder)
O=C1OC(c2ccc3ccccc3c2O)(c2ccc3ccccc3c2O)c2ccccc21	rCAG RNA binder 63 | rCAG binder conf 70 | DNA CAG counter 35
CCN(CC)CCOC(=O)c1ccc(NC(=O)/C=C/c2cccs2)cc1	none
CC1CCN(c2ccc(C(=O)O)cc2NS(=O)(=O)c2ccc(C(C)(C)C)cc2)CC1	rCAG RNA binder 64.5 (no result: MPTP inh, Myeloid diff 2, NR3A LBD binder, FAS TE block) | rCAG binder conf 63.7 | DNA CAG counter 25.7
COc1ccc(C(=O)COC(=O)/C=C/c2ccc(S(=O)(=O)Nc3cccc(S(N)(=O)=O)c3)cc2)cc1	rCAG RNA binder 46, NR3A LBD binder 11 | rCAG binder conf 60 | DNA CAG counter 20
Cc1cc(NS(=O)(=O)c2ccc(NC(=O)COc3c(C)cc(Br)cc3C)cc2)no1	rCAG RNA binder 71.1 | rCAG binder conf 63.2 | DNA CAG counter 25.5
